Source: the supplement of paper PMC10849652
About 7,900 targets were measured; listed, in parts, are those with a hit and a random draw of the rest. About 0.6% of all pairs of compound and target were hits.

Assays:
Assay in all cases: log2 fold change, soluble protein after heating vs DMSO (PISA); higher = thermal stabilisation; K562 cells, 10 uM, 30 min; active = over 0.2 and 3.5 SD of the protein, either way, in both replicates (recomputed)
bafetinib = compound: Cc1ccc(NC(=O)c2ccc(CN3CC[C@H](N(C)C)C3)c(C(F)(F)F)c2)cc1Nc1nccc(-c2cncnc2)n1 [bafetinib]
In short: (§1)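 Values are thermal stability changes relative to control samples and are taken from duplicates. They are stated as log2 fold changes. Before quantification by TMTpro 16plex LC-MS/MS with equalised channel sums, K562 cells at 2×10^6 cells/mL were treated with 10 μM compound for 30 min, heated in aliquots for 3 min across 48°C-58°C, pooled, extracted in PBS with 0.5% NP-40 at 4°C, and centrifuged at 21,000xg for 90 min to give the soluble supernatant.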

[1] = compound: Cc1cccc(CC(=O)N2CCc3c2ccc(-c2cn(C)c4ncnc(N)c24)c3F)n1
In short: as §1

nilotinib = compound: Cc1cn(-c2cc(NC(=O)c3ccc(C)c(Nc4nccc(-c5cccnc5)n4)c3)cc(C(F)(F)F)c2)cn1 [nilotinib]
In short: as §1

[2] = compound: Cc1nc(Nc2n[nH]c3c2CN(C(=O)N[C@H](CN(C)C)c2ccccc2)C3(C)C)c2sccc2n1
In short: as §1

dasatinib = compound: Cc1nc(Nc2ncc(C(=O)Nc3c(C)cccc3Cl)s2)cc(N2CCN(CCO)CC2)n1 [dasatinib]
In short: as §1

[3] = compound: Cc1ncc(-c2ccnc(Nc3ccc(S(C)(=O)=O)cc3)n2)n1C(C)C
In short: as §1

[4] = compound: Cn1cc(-c2ccc3c(c2)CCN3C(=O)Cc2cccc(C(F)(F)F)c2)c2c(N)ncnc21
In short: as §1

[5] = compound: Cn1cc(-c2ccc3nnc(C(F)(F)c4ccc5ncccc5c4)n3n2)cn1
In short: as §1

tipifarnib = compound: Cn1cncc1[C@@](N)(c1ccc(Cl)cc1)c1ccc2c(c1)c(-c1cccc(Cl)c1)cc(=O)n2C [tipifarnib]
In short: as §1

mubritinib = compound: FC(F)(F)c1ccc(/C=C/c2nc(COc3ccc(CCCCn4ccnn4)cc3)co2)cc1 [mubritinib]
In short: as §1

[6] = compound: NC(=O)Nc1cc(-c2cccc(F)c2)sc1C(=O)N[C@H]1CCCNC1
In short: as §1

[7] = compound: NC(=O)c1cnc(N[C@@H]2CCCC[C@@H]2N)nc1Nc1cccc(-n2nccn2)c1
In short: as §1

[8] = compound: NC1(c2ccc(-c3nc4ccn5c(=O)[nH]nc5c4cc3-c3ccccc3)cc2)CCC1
In short: as §1

[9] = compound: NCC(=O)Nc1ccc(-n2nc(C(F)(F)F)cc2-c2ccc3c(ccc4ccccc43)c2)cc1
In short: as §1

entinostat = compound: Nc1ccccc1NC(=O)c1ccc(CNC(=O)OCc2cccnc2)cc1 [entinostat]
In short: as §1

vorinostat = compound: O=C(CCCCCCC(=O)Nc1ccccc1)NO [vorinostat]
In short: as §1

citarinostat = compound: O=C(CCCCCCNC(=O)c1cnc(N(c2ccccc2)c2ccccc2Cl)nc1)NO [citarinostat]
In short: as §1

silmitasertib = compound: O=C(O)c1ccc2c(c1)nc(Nc1cccc(Cl)c1)c1ccncc12 [silmitasertib]
In short: as §1

[10] = compound: O=C1NC(=O)C(c2cnc3ccccn23)=C1c1cn2c3c(cc(F)cc13)CN(C(=O)N1CCCCC1)CC2
In short: as §1

[11] = compound: c1cc(OCCN2CCCCC2)cc(-c2n[nH]c3ccc(-c4nnc[nH]4)cc23)c1
In short: as §1

Measured: log2 fold change

GLS isoform 3 (UniProt O94925)
active: mubritinib -0.492
inactive: bafetinib 0.045 | [1] 0.028 | nilotinib -0.238 | [2] -0.162 | dasatinib -0.282 | [3] 0.046 | [4] -0.097 | [5] 0.114 | tipifarnib -0.208 | [6] -0.133 | [7] 0.154 | [8] -0.285 | [9] 0.01 | entinostat -0.017 | vorinostat 0.019 | citarinostat 0.169 | silmitasertib 0 | [10] -0.24 | [11] 0.071

HAT1 (UniProt O14929)
inactive: bafetinib -0.115 | [1] 0.017 | nilotinib 0.004 | [2] -0.035 | dasatinib -0.044 | [3] -0.025 | [4] 0.024 | [5] 0.006 | tipifarnib 0.004 | mubritinib -0.033 | [6] 0.002 | [7] 0.006 | [8] -0.076 | [9] 0.01 | entinostat 0.053 | vorinostat 0.001 | citarinostat 0.071 | silmitasertib 0.052 | [10] -0.055 | [11] -0.016

GNAI3 (UniProt P08754)
UniProt P08754, sequence (P08754 whole entry, looked up): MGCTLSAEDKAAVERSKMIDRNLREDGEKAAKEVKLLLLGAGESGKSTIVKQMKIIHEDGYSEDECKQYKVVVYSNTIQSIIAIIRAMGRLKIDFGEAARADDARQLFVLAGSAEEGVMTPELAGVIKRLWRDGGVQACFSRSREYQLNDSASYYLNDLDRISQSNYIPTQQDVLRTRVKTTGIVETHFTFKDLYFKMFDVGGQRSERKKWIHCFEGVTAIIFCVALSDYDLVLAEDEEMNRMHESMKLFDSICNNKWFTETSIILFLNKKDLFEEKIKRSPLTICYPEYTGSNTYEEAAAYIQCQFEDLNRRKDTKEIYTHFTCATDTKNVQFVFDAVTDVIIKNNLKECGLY
inactive: bafetinib 0.066 | [1] 0.033 | nilotinib 0.185 | [2] 0.008 | dasatinib 0.086 | [3] -0.004 | [4] -0.017 | [5] 0.018 | tipifarnib -0.008 | mubritinib -0.032 | [6] -0.016 | [7] 0.022 | [8] -0.046 | [9] 0.003 | entinostat -0.04 | vorinostat -0.016 | citarinostat -0.018 | silmitasertib 0.052 | [10] -0.027 | [11] -0.076

GLB1 (UniProt P16278)
UniProt P16278, sequence (P16278 whole entry, looked up): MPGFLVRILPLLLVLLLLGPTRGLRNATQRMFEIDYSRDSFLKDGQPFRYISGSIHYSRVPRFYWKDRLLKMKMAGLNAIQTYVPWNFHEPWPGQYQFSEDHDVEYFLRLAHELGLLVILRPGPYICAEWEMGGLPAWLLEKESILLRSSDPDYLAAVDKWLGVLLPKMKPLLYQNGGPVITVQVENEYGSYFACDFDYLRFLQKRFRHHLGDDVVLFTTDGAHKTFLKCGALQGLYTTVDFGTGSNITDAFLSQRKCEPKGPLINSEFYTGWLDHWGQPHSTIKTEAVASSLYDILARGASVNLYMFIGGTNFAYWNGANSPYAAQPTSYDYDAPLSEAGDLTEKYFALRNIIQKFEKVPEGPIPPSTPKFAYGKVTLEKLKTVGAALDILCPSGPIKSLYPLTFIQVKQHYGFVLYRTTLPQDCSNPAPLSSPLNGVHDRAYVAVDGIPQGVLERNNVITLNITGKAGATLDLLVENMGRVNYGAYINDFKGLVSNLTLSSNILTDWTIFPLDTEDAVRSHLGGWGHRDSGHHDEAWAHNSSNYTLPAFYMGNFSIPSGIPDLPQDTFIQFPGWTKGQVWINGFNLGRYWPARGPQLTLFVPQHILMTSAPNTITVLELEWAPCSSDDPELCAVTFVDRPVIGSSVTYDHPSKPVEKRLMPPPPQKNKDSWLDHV
inactive: [1] -0.009 | nilotinib 0.013 | [2] 0.017 | dasatinib 0.061 | [3] 0.004 | [4] -0.006 | [5] 0.016 | tipifarnib 0.039 | mubritinib -0.009 | [6] 0.02 | [7] 0.002 | [8] -0.097 | [9] -0.043 | entinostat 0.01 | vorinostat -0.065 | citarinostat 0.005 | silmitasertib 0.021 | [10] -0.003 | [11] -0.044
active: bafetinib -0.418

GCSH (UniProt P23434)
UniProt P23434, sequence (P23434 whole entry, looked up): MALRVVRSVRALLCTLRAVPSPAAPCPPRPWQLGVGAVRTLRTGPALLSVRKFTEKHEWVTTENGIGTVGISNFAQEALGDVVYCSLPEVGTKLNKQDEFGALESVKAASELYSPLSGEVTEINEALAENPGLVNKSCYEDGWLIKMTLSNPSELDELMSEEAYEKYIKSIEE
inactive: bafetinib -0.13 | [1] 0.095 | nilotinib -0.022 | [2] 0.01 | dasatinib 0.015 | [3] -0.026 | [4] 0.016 | [5] 0.016 | tipifarnib -0.017 | mubritinib -0.05 | [6] 0.027 | [7] 0.037 | [8] 0.073 | [9] 0.027 | entinostat -0.049 | vorinostat 0.057 | citarinostat 0.022 | silmitasertib 0.193 | [10] -0.144 | [11] -0.04

HHEX (UniProt Q03014)
UniProt Q03014, sequence (Q03014 whole entry, looked up): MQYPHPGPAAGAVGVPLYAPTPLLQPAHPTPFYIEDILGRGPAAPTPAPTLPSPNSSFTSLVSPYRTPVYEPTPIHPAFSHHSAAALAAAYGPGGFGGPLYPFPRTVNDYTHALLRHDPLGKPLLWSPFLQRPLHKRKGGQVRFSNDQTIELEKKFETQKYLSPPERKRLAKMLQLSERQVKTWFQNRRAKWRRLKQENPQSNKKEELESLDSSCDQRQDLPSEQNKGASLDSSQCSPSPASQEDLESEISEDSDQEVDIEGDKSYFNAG
active: [9] 0.568
inactive: bafetinib -0.039 | [1] -0.024 | nilotinib -0.033 | [2] -0.056 | dasatinib 0.04 | [3] 0.008 | [4] 0.373 | [5] 0.044 | tipifarnib -0.012 | mubritinib 0.066 | [6] 0.04 | [7] 0.084 | [8] -0.054 | entinostat 0.045 | vorinostat 0.012 | citarinostat 0.029 | silmitasertib -0.018 | [10] 0.006 | [11] -0.016

HIC2 (UniProt Q96JB3)
UniProt Q96JB3, sequence (Q96JB3 whole entry, looked up): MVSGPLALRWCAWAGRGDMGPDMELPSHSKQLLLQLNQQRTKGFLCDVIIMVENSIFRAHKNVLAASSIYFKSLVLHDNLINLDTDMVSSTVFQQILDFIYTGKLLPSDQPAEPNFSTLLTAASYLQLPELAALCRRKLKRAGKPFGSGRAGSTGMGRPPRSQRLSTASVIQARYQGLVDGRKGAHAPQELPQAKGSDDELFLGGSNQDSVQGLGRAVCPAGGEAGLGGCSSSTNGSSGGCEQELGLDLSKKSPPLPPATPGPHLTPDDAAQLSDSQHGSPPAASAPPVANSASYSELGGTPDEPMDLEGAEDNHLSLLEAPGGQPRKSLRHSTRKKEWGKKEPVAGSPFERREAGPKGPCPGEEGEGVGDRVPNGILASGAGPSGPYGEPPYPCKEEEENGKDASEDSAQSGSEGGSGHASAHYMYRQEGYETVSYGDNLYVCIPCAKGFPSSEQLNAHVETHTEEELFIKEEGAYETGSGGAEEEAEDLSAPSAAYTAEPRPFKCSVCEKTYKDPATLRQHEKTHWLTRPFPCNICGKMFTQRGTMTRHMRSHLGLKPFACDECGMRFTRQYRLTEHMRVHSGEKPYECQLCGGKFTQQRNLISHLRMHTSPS
inactive: bafetinib 0.065 | [1] 0.006 | nilotinib 0.075 | dasatinib 0.071 | [3] -0.181 | [4] -0.124 | [5] -0.032 | tipifarnib -0.051 | mubritinib -0.051 | [6] -0.071 | [7] -0.06 | [8] 0.016 | [9] 0.101 | entinostat -0.027 | vorinostat -0.027 | citarinostat -0.019 | silmitasertib 0.098 | [10] 0.121 | [11] -0.233
active: [2] -0.446

H1FX (UniProt Q92522)
UniProt Q92522, sequence (Q92522 whole entry, looked up): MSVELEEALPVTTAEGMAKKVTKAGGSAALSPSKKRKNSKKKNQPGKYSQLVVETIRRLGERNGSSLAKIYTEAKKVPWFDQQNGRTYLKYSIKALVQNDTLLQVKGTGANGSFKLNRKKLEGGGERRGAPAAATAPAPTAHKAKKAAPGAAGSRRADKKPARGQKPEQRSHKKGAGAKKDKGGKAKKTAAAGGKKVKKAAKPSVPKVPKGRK
inactive: bafetinib 0.248 | [1] 0.048 | nilotinib 0.035 | [2] 0.079 | dasatinib 0.043 | [3] 0.039 | [4] -0.189 | [5] -0.113 | tipifarnib 0.126 | mubritinib -0.138 | [6] 0.248 | [7] 0.165 | [8] 0.153 | [9] 0.118 | entinostat -0.072 | vorinostat 0 | citarinostat -0.122 | silmitasertib 0.078 | [10] 0.227 | [11] -0.12

GID4 (UniProt Q8IVV7)
UniProt Q8IVV7, sequence (Q8IVV7 whole entry, looked up): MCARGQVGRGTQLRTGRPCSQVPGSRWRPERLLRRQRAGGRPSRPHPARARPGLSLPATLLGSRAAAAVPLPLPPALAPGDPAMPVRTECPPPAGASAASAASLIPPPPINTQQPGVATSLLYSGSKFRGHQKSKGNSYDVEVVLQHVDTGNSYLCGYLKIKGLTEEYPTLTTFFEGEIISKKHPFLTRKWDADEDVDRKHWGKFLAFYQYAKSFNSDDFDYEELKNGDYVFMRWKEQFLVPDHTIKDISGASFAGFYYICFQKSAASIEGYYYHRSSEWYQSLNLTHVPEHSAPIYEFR
active: entinostat 0.289
inactive: bafetinib -0.059 | [1] -0.058 | nilotinib -0.051 | [2] 0.003 | dasatinib -0.086 | [3] 0.038 | [4] -0.042 | [5] -0.032 | tipifarnib 0.116 | mubritinib -0.029 | [6] -0.165 | [7] -0.03 | [8] -0.032 | [9] -0.146 | vorinostat -0.074 | citarinostat 0.006 | silmitasertib 0.118 | [10] -0.017 | [11] -0.052

HMGB3 (UniProt O15347)
UniProt O15347, sequence (O15347 whole entry, looked up): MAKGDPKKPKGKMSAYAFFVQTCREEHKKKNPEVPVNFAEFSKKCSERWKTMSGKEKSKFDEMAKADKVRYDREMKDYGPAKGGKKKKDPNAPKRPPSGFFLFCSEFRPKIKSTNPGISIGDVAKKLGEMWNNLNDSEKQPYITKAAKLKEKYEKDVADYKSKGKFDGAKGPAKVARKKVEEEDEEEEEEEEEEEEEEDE
inactive: bafetinib -0.057 | [1] -0.009 | nilotinib 0.051 | [2] -0.013 | dasatinib 0.066 | [3] 0.03 | [4] 0.014 | [5] -0.084 | tipifarnib -0.024 | mubritinib 0.01 | [6] 0.025 | [7] 0.153 | [8] 0.143 | [9] 0.136 | entinostat -0.032 | vorinostat -0.044 | citarinostat -0.159 | silmitasertib -0.068 | [10] -0.043 | [11] 0.146

IFT74 (UniProt Q96LB3)
UniProt Q96LB3, sequence (Q96LB3 whole entry, looked up): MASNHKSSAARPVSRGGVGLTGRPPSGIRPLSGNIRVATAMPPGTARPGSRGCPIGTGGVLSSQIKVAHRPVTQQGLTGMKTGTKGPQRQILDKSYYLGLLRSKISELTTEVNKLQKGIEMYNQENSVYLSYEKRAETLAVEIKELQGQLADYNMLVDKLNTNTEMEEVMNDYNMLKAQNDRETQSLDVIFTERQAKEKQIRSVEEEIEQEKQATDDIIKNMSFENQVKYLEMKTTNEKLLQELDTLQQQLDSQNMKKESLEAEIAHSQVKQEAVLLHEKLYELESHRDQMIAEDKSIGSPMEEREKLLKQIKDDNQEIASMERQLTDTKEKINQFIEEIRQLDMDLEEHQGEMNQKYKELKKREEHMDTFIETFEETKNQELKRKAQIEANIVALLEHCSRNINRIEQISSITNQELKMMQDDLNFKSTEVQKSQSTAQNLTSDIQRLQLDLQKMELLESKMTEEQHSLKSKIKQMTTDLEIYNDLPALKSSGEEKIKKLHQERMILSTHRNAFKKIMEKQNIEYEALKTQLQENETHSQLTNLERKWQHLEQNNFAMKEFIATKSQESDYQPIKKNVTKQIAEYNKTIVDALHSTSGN
inactive: bafetinib -0.095 | [1] 0.015 | nilotinib 0.166 | [2] 0.063 | dasatinib 0.057 | [3] 0.008 | [4] 0.015 | [5] -0.053 | tipifarnib -0.052 | mubritinib 0.186 | [6] 0.035 | [7] 0.009 | [8] 0.135 | [9] 0.045 | entinostat -0.091 | vorinostat 0.101 | citarinostat 0.171 | silmitasertib -0.187 | [10] -0.021 | [11] 0.06

FANCD2 isoform 1 (UniProt Q9BXW9)
UniProt Q9BXW9, sequence (Q9BXW9 whole entry, looked up): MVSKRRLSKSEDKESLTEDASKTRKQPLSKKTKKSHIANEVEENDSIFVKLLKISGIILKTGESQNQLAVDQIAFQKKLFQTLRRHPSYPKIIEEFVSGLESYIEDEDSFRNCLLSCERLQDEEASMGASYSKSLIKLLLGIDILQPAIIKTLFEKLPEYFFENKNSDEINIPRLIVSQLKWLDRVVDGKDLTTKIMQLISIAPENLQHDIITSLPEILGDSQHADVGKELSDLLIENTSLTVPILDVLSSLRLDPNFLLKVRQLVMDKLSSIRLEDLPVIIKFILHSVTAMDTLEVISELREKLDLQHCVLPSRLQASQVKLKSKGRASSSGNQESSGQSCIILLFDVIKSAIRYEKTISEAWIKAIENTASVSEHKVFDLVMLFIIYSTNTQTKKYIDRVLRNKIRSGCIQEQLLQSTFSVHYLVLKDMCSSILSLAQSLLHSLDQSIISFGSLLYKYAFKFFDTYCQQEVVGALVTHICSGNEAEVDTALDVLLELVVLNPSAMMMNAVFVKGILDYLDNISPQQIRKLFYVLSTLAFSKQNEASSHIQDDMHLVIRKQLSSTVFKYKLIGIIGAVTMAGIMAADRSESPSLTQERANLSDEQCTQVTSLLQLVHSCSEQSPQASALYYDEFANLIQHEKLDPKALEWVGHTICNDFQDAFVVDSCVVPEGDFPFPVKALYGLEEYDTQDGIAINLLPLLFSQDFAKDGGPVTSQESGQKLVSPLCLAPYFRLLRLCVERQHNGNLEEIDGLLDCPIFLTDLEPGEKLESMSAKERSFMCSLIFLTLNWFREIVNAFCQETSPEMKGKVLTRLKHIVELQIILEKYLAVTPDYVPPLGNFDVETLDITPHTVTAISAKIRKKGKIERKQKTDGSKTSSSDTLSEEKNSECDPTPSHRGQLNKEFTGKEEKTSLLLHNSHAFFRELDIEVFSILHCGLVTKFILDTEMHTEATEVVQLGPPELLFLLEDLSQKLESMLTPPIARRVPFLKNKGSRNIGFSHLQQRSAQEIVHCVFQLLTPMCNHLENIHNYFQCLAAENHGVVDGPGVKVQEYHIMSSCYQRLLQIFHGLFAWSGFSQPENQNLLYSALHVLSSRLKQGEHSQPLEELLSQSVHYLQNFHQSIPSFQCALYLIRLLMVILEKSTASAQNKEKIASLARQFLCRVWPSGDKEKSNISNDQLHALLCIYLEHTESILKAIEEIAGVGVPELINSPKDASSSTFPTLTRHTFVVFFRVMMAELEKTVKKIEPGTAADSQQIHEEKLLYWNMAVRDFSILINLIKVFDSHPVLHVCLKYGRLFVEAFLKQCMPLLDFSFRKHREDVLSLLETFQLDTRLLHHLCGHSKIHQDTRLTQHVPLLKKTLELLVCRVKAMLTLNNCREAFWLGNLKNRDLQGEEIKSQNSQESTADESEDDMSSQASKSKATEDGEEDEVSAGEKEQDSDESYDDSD
inactive: bafetinib -0.06 | [1] -0.014 | nilotinib -0.145 | [2] 0.15 | dasatinib -0.167 | [3] -0.119 | [4] 0.126 | [5] 0.1 | tipifarnib -0.024 | mubritinib 0.052 | [6] 0.087 | [7] -0.189 | [8] -0.304 | [9] -0.034 | entinostat 0.022 | vorinostat 0.187 | citarinostat 0.11 | silmitasertib -0.109 | [10] -0.034 | [11] -0.039

GTF2E1 (UniProt P29083)
inactive: bafetinib 0.014 | [1] 0.037 | nilotinib -0.112 | [2] -0.168 | dasatinib -0.173 | [3] -0.032 | [4] 0.02 | [5] 0.093 | tipifarnib -0.13 | mubritinib 0.05 | [6] -0.038 | [7] -0.118 | [8] -0.122 | [9] -0.198 | entinostat 0.054 | vorinostat 0.095 | citarinostat 0.073 | silmitasertib 0.06 | [10] -0.134 | [11] -0.124

HAX1 (UniProt O00165)
inactive: bafetinib -0.103 | [1] 0.029 | nilotinib -0.113 | [2] -0.174 | dasatinib -0.044 | [3] 0.069 | [4] -0.028 | [5] -0.068 | tipifarnib -0.112 | mubritinib 0.001 | [6] -0.106 | [7] -0.165 | [8] -0.174 | [9] -0.06 | entinostat 0.021 | vorinostat 0.115 | citarinostat -0.019 | silmitasertib -0.032 | [10] 0.036 | [11] -0.074

GTF2A1 (UniProt P52655)
inactive: bafetinib 0 | [1] -0.047 | nilotinib 0.111 | [2] -0.047 | dasatinib 0.068 | [3] -0.078 | [4] 0.081 | [5] 0.349 | tipifarnib 0.144 | mubritinib -0.008 | [6] -0.029 | [7] 0.249 | [8] 0.01 | [9] 0.093 | entinostat -0.116 | vorinostat -0.031 | citarinostat -0.035 | silmitasertib 0.004 | [10] -0.028 | [11] 0.016

FNTB (UniProt P49356)
active: tipifarnib 0.757
inactive: bafetinib 0.028 | [1] 0.015 | nilotinib 0.028 | [2] 0.177 | dasatinib 0.22 | [3] -0.056 | [4] 0.196 | [5] 0.251 | mubritinib -0.103 | [6] -0.024 | [7] 0.09 | [8] 0.162 | [9] -0.035 | entinostat -0.079 | vorinostat -0.038 | citarinostat 0.054 | silmitasertib -0.019 | [10] 0.048 | [11] 0.002
